Assay results: PubChem BioAssay AID651819 (National Center for Advancing Translational Sciences (NCATS), 2012)
About 1,100 (0.31%) of roughly 360,000 compounds were called active. The entries come from a sample that favours actives as a whole. Values without a mark were called inactive. Cut-off read from the data, not from the text of the source: active = activity change below about -30%; inactive = the rest.

test system: cytosolic chaperonin (CCT/TRiC complex); assay: High-Throughput Screening for Modulators of Cytosolic Chaperonin Activity; details: purified chaperonin ATPase assay, HTRF ADP detection, 30 min; active compounds read low
Source text: The eukaryotic chaperonin named TRiC (for TCP-1 ring complex), also called CCT (for chaperonin containing TCP1), is an essential and conserved chaperone required for the folding and activation of 10-15% of the proteins encoded by the human genome. […] Despite its central role in cellular folding, little is known about TRiC mechanism and mode of substrate binding. Currently, no specific TRiC inhibitors are available. Given the early promise of other chaperone-directed inhibitors as cancer therapeutics (e.g. HSP90 inhibitors), inhibitors of TRiC activity may also selectively target transformed cells and have potential use as therapeutics for cancer.
To this end, a miniaturized assay was developed to screen against the Molecular Libraries Small Molecule Repository (MLSMR).
NIH Chemical Genomics Center [NCGC]
NIH Molecular Libraries Probe Centers Network [MLPCN]
Assay Submitter (PI): Judith Frydman, Stanford University
1.5 uL/well TRiC enzyme suspended in buffer (30 mM TRIS pH7.4, 100 mM KCl, 5 mM MgCl2, 1 mM DTT) was added with BioRAPTR FRD dispenser at 40 nM or 20 nM (based on the enzymatic activity of used batches) final concentration to a white solid bottom medium binding 1536-well plate (Greiner Bio-One, Monroe, NC), and quickly spanned down. 23 nl/well of compound solutions in DMSO were added with a pintool transfer (Kalypsis, San Diego, CA) at a single 76 uM final concentration. Next, 1.5 µl/well ATP was dispensed with BioraptR at 10 uM final concentration after which the plates were incubated at 37 deg C for 30 min. HTRF(R) Transcreener(R) ADP (Cisbio US, Bedford, MA) detection reagents were prepared accordingly to the protocol and dispensed into the plate (1.5 uL/well each), incubated for 30 min at ambient temperature. Then, the plates were read using Envision reader with excitation at 330nm and emission at 615nm (Eu(3)-Cryptate donor signal) and 665nm (d2 acceptor signal). The ratio of […] was calculated for each well.
% is set by controls: 0 for no effect and ±100 for the full control effect.

Row | Compound | activity change
1 | CCc1ccc(CN(C)C(C)C(=O)Nc2ccc(S(=O)(=O)N3CCCC3)cc2)cc1 (stereo unspecified) | -0.65%
2 | CN(C)C(=O)CCc1ccc2c3c([nH]c2c1)[C@]1(CCC2CCCC2)[C@@H](C(=O)N2CCOCC2)C[C@H](CC(=O)NCc2ccco2)C(=O)N1CC3 | 0.536%
3 | O=C(CCc1nnc2ccc(NCc3ccco3)nn12)Nc1cc(F)ccc1F | -33.9% (active)
4 | O=C(CS(=O)(=O)c1ccccc1)Nc1ccc(S(=O)(=O)Nc2ccccn2)cc1 | 0.548%
5 | Cc1n[nH]c(=O)n1-c1ccc(C(C)C)cc1 | 0.471%
6 | Cc1ccc(-c2nc(CS(=O)(=O)CC(=O)NCc3ccc4c(c3)OCO4)c(C)o2)cc1 | -39.8% (active)
7 | CC(=O)Cn1ncc(N2CCOCC2)c(Br)c1=O | -7.2%
8 | CCc1c(C)nc(SCC(=O)NC2CCCC2)[nH]c1=O | -41.7% (active)
9 | CC(C)(C)CN1C(=O)C(=O)NC[C@H]1Cc1cccc2ccccc12 | -2.37%
10 | Cc1cc(C(F)F)nn1CC(=O)NC1CCCCCC1 | -0.636%
11 | Cc1ccc(CNC(=O)CCN2C(=O)[C@@H]3Cc4ccccc4CN3C2=O)cc1 | -0.496%
12 | COc1ccc(-c2nc(CS(=O)(=O)CC(=O)NCc3cccc(Br)c3)c(C)o2)cc1 | -0.857%
13 | COc1ccc(NC(=O)CSc2nnnn2-c2cccc(OC)c2)cc1 | 1.8%
14 | COc1cccc(C(=O)NCCS(=O)(=O)NCC2CCCO2)c1 (stereo unspecified) | -0.161%
15 | CC(=O)c1c(C)n(-c2ccc(C)cc2)c2ccc(O)cc12 | -47.3% (active)
16 | COc1cc(Cl)c(C)cc1NC(=O)CSc1nnc(-c2ccco2)n1CC(C)C | -2.06%
17 | Cc1c(C(=O)Nc2cccc(S(=O)(=O)N3CCOCC3)c2)oc2ccccc12 | -1.92%
18 | Cc1cc(C(=O)NNC(=S)NC(C)c2ccccc2)cs1 (stereo unspecified) | -0.958%
19 | CSCCC1NC2(C(=O)Nc3ccc(Cl)cc32)[C@@H]2C(=O)N(C3CCCC3)C(=O)[C@H]12 (stereo partly specified) | 1.03%
20 | COc1ccc(CCNS(=O)(=O)c2ccc(C(=O)NCc3ccco3)cc2)cc1OC | -2.3%
21 | O=C1NC(c2ccccc2)=NC1(Nc1ccccn1)C(F)(F)F (stereo unspecified) | -1.42%
22 | O=C(CCN1C(=O)[C@@H]2Cc3ccccc3CN2C1=O)NCCc1ccccc1 | -0.128%
23 | C=CS(=O)c1sc(Cl)c(N2CCOCC2)c1[N+](=O)[O-] (stereo unspecified) | -1.53%

Row | Compound | activity change
24 | COc1ccc(NC(=O)CS(=O)(=O)c2ccccc2)cc1 | -61% (active)
25 | COc1ccc2ccn(C)c2c1 | 1.51%
26 | Cc1cccc(N)c1SC1CCCCC1O (stereo unspecified) | -39.7% (active)
27 | O=C(O)c1ccccc1-c1ccccc1C(=O)NCc1cccnc1 | -1.06%
28 | CCCc1ccc(OCC(O)CN2CCN(C(=O)OCC)CC2)cc1 (stereo unspecified) | 0.305%
29 | COc1ccc(CCNC(=O)CCc2ccccc2O)cc1OC | -0.891%
30 | CC12CN(Cc3ccccc3)CC(C)(CN(Cc3ccccc3)C1)C2=NO | 1.91%
31 | Cc1ccc(S(=O)(=O)/N=C(/NC(=S)Nc2c(C)n(C)n(-c3ccccc3)c2=O)c2ccccc2)cc1 | -1.68%
32 | C/C(Cc1ccccc1)=N\NC(=O)CNC(=O)c1ccccc1Cl | 0.921%
33 | OCC1(CCc2ccccc2)CCN(Cc2ccc3nsnc3c2)CC1 | -4.83%
34 | Cc1ccc(-c2cc(C(F)(F)F)n3ncc(C(=O)N4CCCCC4c4cccnc4)c3n2)cc1 (stereo unspecified) | -3.01%
35 | Cc1ccc2[nH]c(=O)c(CN(C)S(=O)(=O)c3cccc4nonc34)cc2c1 | -2.6%
36 | CC(C)CNC(=O)COC(=O)c1ccccc1OCC(=O)Nc1ccc(Br)cc1 | 0.0186%
37 | COc1ccc(C(O)c2nc(-c3ccc4c(c3)OCO4)cs2)cc1 (stereo unspecified) | -0.395%
38 | O=C(NCc1cccnc1)c1cnc2ccccc2n1 | -37.4% (active)
39 | COc1cccc(CC2(CO)CCN(Cc3cnc(-c4cccc(C)c4)nc3)CC2)c1 | -1.28%
40 | Nc1ccc(OCC(O)C[n+]2ccc(CCS(=O)(=O)[O-])cc2)cc1 (stereo unspecified) | -32.1% (active)
41 | CC(NS(=O)(=O)c1ccc(Cl)cc1)C(=O)Nc1ccc2c(c1)OCCO2 (stereo unspecified) | -38.5% (active)
42 | O=C(CCn1nnc2ccccc21)OCC(=O)c1ccc([N+](=O)[O-])cc1 | 1.01%
43 | CNC[C@H](CC1CCCCC1)NC[C@H](NCCC1CCCC1)[C@H](C)O | -0.857%
44 | COc1ccc(C(CC(=O)Nc2ccc(C)cc2)NC(=O)C(F)(F)F)cc1 (stereo unspecified) | 0.31%
45 | COc1ccc(Nc2ncnc3sc(C)cc23)cc1 | -82.2% (active)
46 | COC(=O)c1ccc(S(=O)(=O)c2ccc(C(=O)OC)s2)s1 | 1.17%
